The values below come from PubChem BioAssay (NCATS).

Results filed as inconclusive are left out. Where a call stands in place of a potency, no number is given. Activity calls are given as the source filed them. The call rests on the fitted dose curve; in most records, active means well fitted inhibition curve with a large enough effect; inconclusive means small, poorly fitted or top-dose-only effect; inactive means flat fitted curve, though single readings scatter.
Potency means the concentration at half of the fitted maximal effect.

In this assay the test system is astro (control astrocytes). In words: Drug repurposing screens with cells derived from glioblastoma tumor samples (AID 1345199). Further: nearly all actives have a fitted effect of over 40% in size. As to conditions: viability, ATP luminescence, 48 h; series mostly up to 45.9 µM. On the procedure:
CD133+ cells were isolated from GBM patient biopsies and cultured as neurospheres. Neurospheres from four patients were used to screen the NCATS pharmaceutical collection (NPC) library of approved drugs and bioactive compounds. […] The neurospheres were incubated with drugs for 48 hours in 1536-well format, then assayed with an ATP content cell viability assay. […] These hits were cherry picked to confirm activity in the four original GBM lines screened plus three other slower growing GMB lines (unable to yield enough cells for a full primary screen). Variable activities of the confirmed primary hits in the different GBM patient lines were observed. The patient line 206 responded to the greatest number of compounds and line 923 responded to the least amount of active compounds.
With `O=S(=O)(c1cccc2cnccc12)N1CCCNCC1`, the Potency entry is “inactive”.

`NNC(=O)c1ccncc1`: the Potency result was “inactive”.

In the case of `NS(=O)(=O)c1cc2c(cc1Cl)NC(C(Cl)Cl)NS2(=O)=O` (stereo not given), the Potency result is “inactive”.

Regarding `Cn1nnc2c(C(N)=O)ncn2c1=O`, the Potency result is “inactive”.

Turning to `CC(C)(C)C(=O)OCOP(=O)(COCCn1cnc2c(N)ncnc21)OCOC(=O)C(C)(C)C`, the Potency entry was “inactive”.

For `CCc1cc(C(N)=S)ccn1`, the Potency result was “inactive”.

As to `CN(C)CCc1c[nH]c2ccc(C[C@H]3COC(=O)N3)cc12`, the Potency entry is “inactive”.

For `CCOc1cc(N)c(Cl)cc1C(=O)NCC1CN(Cc2ccc(F)cc2)CCO1` (stereo not given), the Potency entry is “inactive”.

On to `CC(=O)Oc1ccccc1C(=O)Nc1ncc([N+](=O)[O-])s1`, for which the Potency was 5.01 µM (active).

For the molecule `CCN(CC)CCn1c(=O)c(Cc2ccc(OC)cc2)nc2ccccc21`, the Potency result was “inactive”.

For `Nc1[nH]c(=O)ncc1F`, the Potency result is “inactive”.

Take `CCn1cc(C(=O)O)c(=O)c2cc(F)c(N3CCN(C)CC3)cc21`: the Potency result is “inactive”.

Consider `CN(C)c1ccc(C(=C2C=CC(=[N+](C)C)C=C2)c2ccc(N(C)C)cc2)cc1`, for which the Potency was 2.51 µM (active).

As to `CCCCc1oc2ccc(NS(C)(=O)=O)cc2c1C(=O)c1ccc(OCCCN(CCCC)CCCC)cc1`, the Potency was 20 µM (active).

`COC(c1ccccc1)(c1ccccc1)[C@H](Oc1nc(C)cc(C)n1)C(=O)O`: the Potency result is “inactive”.

Take `Cc1oc(=O)oc1CN1CCN(c2cc3c(cc2F)c(=O)c(C(=O)O)c2n3C(C)S2)CC1` (stereo not given): the Potency result was “inactive”.

As to `NC(N)=NC(N)=NCCc1ccccc1`, the Potency result is “inactive”.

With `CC(C)C[C@H](NC(=O)[C@H](CCc1ccccc1)NC(=O)CN1CCOCC1)C(=O)N[C@@H](Cc1ccccc1)C(=O)N[C@@H](CC(C)C)C(=O)[C@@]1(C)CO1`, the Potency was 0.708 µM (active).

Regarding `CN1CCN(c2c(F)cc3c(=O)c(C(=O)O)cn(CCF)c3c2F)CC1`, the Potency result is “inactive”.

Turning to `CC(C(=O)O)c1ccc2c(c1)CC(=O)c1ccccc1S2` (stereo not given), the Potency result is “inactive”.

Regarding `C[C@@H](CN1CC(=O)NC(=O)C1)N1CC(=O)NC(=O)C1`, the Potency entry was “inactive”.

For `O=NN(CCCl)C(=O)NC1CCCCC1`, the Potency entry is “inactive”.

For the molecule `COc1ccc2cc3[n+](cc2c1OC)CCc1cc2c(cc1-3)OCO2`, the Potency is 6.31 µM (active).

In the case of `O=C(O)c1cccnc1`, the Potency entry is “inactive”.

As for `CCCCOc1ccc(CC(=O)NO)cc1`, the Potency result is “inactive”.

Consider `C#CCN[C@@H]1CCc2ccccc21`, for which the Potency entry was “inactive”.

Regarding `O=C(O)CSCC(=O)NC1CCSC1=O` (stereo not given), the Potency result was “inactive”.

As to `Cc1nnc(NS(=O)(=O)c2ccc(N)cc2)s1`, the Potency entry was “inactive”.

Turning to `OC(Cn1cncn1)(Cn1cncn1)c1ccc(F)cc1F`, the Potency result is “inactive”.

`CC[C@H](NC(C)C)[C@H](O)c1ccc(O)c2[nH]c(=O)ccc12`: the Potency result is “inactive”.

Consider `CCCN[C@H]1CCc2nc(N)sc2C1`, for which the Potency entry is “inactive”.

Consider `Cc1ncc([N+](=O)[O-])n1CCO`, for which the Potency result was “inactive”.

Regarding `CNNCc1ccc(C(=O)NC(C)C)cc1`, the Potency entry was “inactive”.

Regarding `S=P(N1CC1)(N1CC1)N1CC1`, the Potency entry is “inactive”.

Consider `COc1c(N2CCNC(C)C2)c(F)cc2c(=O)c(C(=O)O)cn(C3CC3)c12` (stereo not given), for which the Potency result was “inactive”.

In the case of `CCn1cc(C(=O)O)c(=O)c2cc(F)c(N3CCNCC3)cc21`, the Potency result was “inactive”.

As to `CN(C)CCc1c[nH]c2ccc(CS(=O)(=O)N3CCCC3)cc12`, the Potency entry was “inactive”.

Consider `Cc1onc(-c2ccccc2Cl)c1C(=O)N[C@@H]1C(=O)N2[C@@H]1SC(C)(C)[C@@H]2C(=O)O`, for which the Potency entry is “inactive”.

Regarding `CC1=NN(c2ccccc2)C(=O)C1`, the Potency entry is “inactive”.

Take `O=S(=O)(O)CCS`: the Potency entry is “inactive”.
